Where “and” joins values, the source holds several entries; their conditions need not be identical. Equal entries are not always repeated. About 2,000 (36%) of roughly 5,500 compounds were called active. Another 18% or so got no clear call; they are omitted. Rule as the data show it: active = normalized growth mostly below about 0.91 (no sharp cut-off); inconclusive = no clear call, values can overlap the other calls; inactive = mostly above about 0.92. The list shows a part of the results.
Experiment: chemical genetic growth profiling, strain panel (AID 1159580);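 also: tested at 20 µM; growth read once vehicle control cultures reached saturation at 30 °C; 1 = growth at the plate median or of vehicle wells; lower values mean less growth of the strain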
Settings: S. cerevisiae deletion strains, growth OD

Measured: normalized growth

COC(=O)C[C@H]1C(C)(C)[C@@H](OC(C)=O)[C@@H]2CC3=C4CC(=O)O[C@@H](c5ccoc5)[C@]4(C)CCC3[C@@]1(C)C2=O (stereo partly specified)
inactive: locus YAL021C, strain ccr4, active compounds read low 1.04 | locus YAL026C, strain drs2, active compounds read low 0.998 | locus YAL030W, strain snc1, active compounds read low 0.996 | locus YBL061C, strain skt5, active compounds read low 0.991 | locus YBR009C, strain hhf1, active compounds read low 1 | locus YBR021W, strain FUR4, active compounds read low 1.01 | locus YBR023C, strain chs3, active compounds read low 1 | locus YBR171W, strain sec66, active compounds read low 0.996 | locus YBR229C, strain ROT2, active compounds read low 0.997 | locus YBR231C, strain swc5, active compounds read low 0.971 | locus YBR279W, strain paf1, active compounds read low 0.999 | locus YCL011C, strain gbp2, active compounds read low 1.01 | locus YCL016C, strain dcc1, active compounds read low 1.01 | locus YCL029C, strain bik1, active compounds read low 0.998 | locus YCL061C, strain MRC1, active compounds read low 0.999 | locus YCL069W, strain vba3, active compounds read low 0.984 | locus YCR088W, strain abp1, active compounds read low 0.995 | locus YDL005C, strain med2, active compounds read low 0.991 | locus YDL035C, strain GPR1, active compounds read low 0.986 | locus YDL040C, strain nat1, active compounds read low 0.995 | locus YDL074C, strain BRE1, active compounds read low 0.996 | locus YDL101C, strain DUN1, active compounds read low 1.02 | locus YDL185W, strain tfp1, active compounds read low 1.01 | locus YDL192W, strain arf1, active compounds read low 0.998 | locus YDR001C, strain nth1, active compounds read low 0.997 | locus YDR069C, strain doa4, active compounds read low 0.982 | locus YDR101C, strain arx1, active compounds read low 0.976 | locus YDR137W, strain rgp1, active compounds read low 0.997 | locus YDR159W, strain sac3, active compounds read low 0.962 | locus YDR162C, strain NBP2, active compounds read low 0.983 | locus YDR195W, strain ref2 0.938 | locus YDR297W, strain sur2, active compounds read low 0.983 | locus YDR318W, strain mcm21, active compounds read low 0.998 | locus YDR334W, strain swr1, active compounds read low 0.99 | locus YDR335W, strain msn5, active compounds read low 1 | locus YDR388W, active compounds read low 1.01 | locus YDR392W, strain spt3, active compounds read low 0.963 | locus YDR502C, strain sam2, active compounds read low 1 | locus YEL003W, strain gim4, active compounds read low 0.978 | locus YEL037C, strain rad23, active compounds read low 0.989 | locus YEL061C, strain CIN8 (second series), active compounds read low 0.99 | locus YER015W, strain faa2, active compounds read low 1 | locus YER016W, strain bim1, active compounds read low 0.995 | locus YER110C, active compounds read low 1 | locus YER111C, strain swi4, active compounds read low 1 | locus YER155C, strain BEM2 (second series), active compounds read low 1.01 | locus YER155C, strain BEM2, active compounds read low 0.997 | locus YER167W, strain BCK2, active compounds read low 0.998 | locus YFR010W, strain ubp6, active compounds read low 0.976 | locus YGL078C, strain dbp3, active compounds read low 1.01 | locus YGL086W, strain mad1, active compounds read low 1.01 | locus YGL167C, strain pmr1, active compounds read low 1.01 | locus YGL173C, strain kem1, active compounds read low 0.989 | locus YGL227W, strain vid30, active compounds read low 0.993 | locus YGL240W, strain doc1, active compounds read low 1 | locus YGL248W, strain PDE1, active compounds read low 1 | locus YGL253W, strain hxk2, active compounds read low 0.913 | locus YGR078C, strain PAC10, active compounds read low 1.01 | locus YGR135W, strain pre9, active compounds read low 1.02 | locus YGR252W, strain gcn5, active compounds read low 1.01 | locus YHR013C, strain ard1, active compounds read low 1.01 | locus YHR027C, strain rpn1, active compounds read low 1 | locus YHR030C, strain SLT2, active compounds read low 1 and 0.993 | locus YHR079C, strain IRE1 (second series), active compounds read low 0.996 | locus YHR079C, strain IRE1, active compounds read low 0.992 | locus YHR094C, strain hxt1, active compounds read low 1 | locus YHR129C, strain ARP1, active compounds read low 1.01 | locus YHR142W, strain chs7, active compounds read low 0.988 | locus YHR200W, strain rpn10, active compounds read low 1.01 | locus YIL066C, strain RNR3, active compounds read low 1.01 | locus YIL073C, strain SPO22, active compounds read low 1.02 | locus YIL125W, strain kgd1, active compounds read low 0.993 | locus YIR030C, strain dcg1, active compounds read low 1 | locus YJL092W, strain hpr5, active compounds read low 0.996 | locus YJL095W, strain BCK1 (second series), active compounds read low 1.01 | locus YJL095W, strain BCK1, active compounds read low 1.04 and 0.984 | locus YJL115W, strain asf1, active compounds read low 0.997 | locus YJL129C, strain trk1, active compounds read low 0.952 | locus YJL134W, strain LCB3, active compounds read low 0.998 | locus YJL154C, strain vps35, active compounds read low 0.998 | locus YJL164C, strain tpk1, active compounds read low 1.03 | locus YJL166W, strain qcr8, active compounds read low 1 | locus YJL168C, strain set2, active compounds read low 0.995 | locus YJL187C, strain SWE1 (second series), active compounds read low 1.03 | locus YJL187C, strain SWE1, active compounds read low 1.01 | locus YJR043C, strain POL32, active compounds read low 0.987

Reference: PubChem BioAssay AID1159580 (chemical genetic matrix, 2015)
